Screens deposited in PubChem by National Center for Advancing Translational Sciences (NCATS).
TDP1 cell CPT: qHTS for Inhibitors of human tyrosyl-DNA phosphodiesterase 1 (TDP1): qHTS in cells in presence of CPT. Potency, µM (doses to about 46.2 µM), for the others: top-dose activity change, negative = growth inhibition, most hits filed as inhibitors. AID 686979, 2013. actives 12% (n = 420,000). chicken DT40 Tdp1-/-;hTDP1 cells + 20 nM CPT, ATP luminescence, 48 h; further: potency means the concentration at half of the fitted maximal effect; nearly all actives have a fitted effect of over 55% in size
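Cell growth measured by CellTiter-Glo luminescence after a minimum 48 h, 37 C compound exposure with 20 nM CPT in Tdp1-knockout DT40 cells stably expressing hTDP1, seeded 400/well; qHTS titration format.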
HT1080NT lethal: qHTS for induction of synthetic lethality in tumor cells producing 2HG: qHTS for the HT-1080-NT fibrosarcoma cell line; actives 1.6% (n = 360,000); AID 686970, 2013; Potency, µM (titrated, usually from 46.1 µM), inactives show top-dose activity, negative = less viability, most hits filed as cytotoxic; HT-1080-NT fibrosarcoma viability, CellTiter-Glo ATP luminescence, 48 h;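 further: NT is the 2HG producing partner of a matched IDH1 knockdown line; potency means the concentration at half of the fitted maximal effect; 0% = DMSO-treated cells and -100% = media-only wells without cells; nearly all actives have a fitted effect of over 55% in size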
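Read-out is CellTiter-Glo luminescence after 10 minutes at room temperature, following 48 hours' compound treatment of HT-1080-NT cells (750 cells/well, RPMI, 5% FBS, 37 degrees C).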
IL-1B inflam inh: qHTS for Inhibitors of Inflammasome Signaling: IL-1-beta AlphaLISA Primary Screen. AID 743279, 2014. actives 4.7% (n = 360,000). activity change, % at 57.5 µM. THP-1 LPS/ATP IL-1B secretion, AlphaLISA, 16 h; stronger effect = lower value; in the data active means activity change below about -50%; inconclusive means mostly about -30% to -49%
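THP-1 cells pretreated 1 hr with compounds (up to 57.5 uM final), then stimulated with LPS (250 ng/mL final) plus ATP (1.25 mM final); secreted IL-1B measured by AlphaLISA after 16 hr, decreased signal indicating inhibition.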
DT40 TDP1 no CPT: qHTS for Inhibitors of human tyrosyl-DNA phosphodiesterase 1 (TDP1): qHTS in cells in absence of CPT. Potency, µM (highest dose often 46.2 µM), without a hit: top-dose activity change, negative = growth inhibition, most hits filed as inhibitors. AID 686978, 2013. DT40 Tdp1-/- hTDP1 cells, no CPT, ATP luminescence, 48 h. actives 15% (n = 420,000); further: potency means the concentration at half of the fitted maximal effect; nearly all actives have a fitted effect of over 55% in size
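Growth kinetics read by CellTiter-Glo luminescence after ≥48 hr at 37 °C. Cells: DT40 Tdp1-/- stably carrying human TDP1, 400 per well, compound exposure in the absence of CPT (DMSO vehicle).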
ELG1 repair inh: qHTS screen for small molecules that inhibit ELG1-dependent DNA repair in human embryonic kidney (HEK293T) cells expressing luciferase-tagged ELG1. HEK293T ELG1-luciferase reporter, luminescence, 16 h; DNA damage induced by 5-fluorouridine. Potency, µM (doses to about 46.1 µM), for the others: at the highest dose activity change, negative = inhibition, most hits filed as inhibitors. actives 2.3% (n = 330,000). AID 504467, 2011; further: potency means the concentration at half of the fitted maximal effect; nearly all actives have a fitted effect of over 55% in size
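HEK293T cells expressing luciferase-tagged ELG1 (2,000/well) received 5-Fluorouridine plus compound or DMSO for 16 hr at 37 °C. Luciferase was read by ONE-Glo luminescence after 30 min at room temperature.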
HT1080 IDH1KD tx: qHTS for induction of synthetic lethality in tumor cells producing 2HG: qHTS for the HT-1080-IDH1KD cell line; HT-1080 IDH1 knockdown viability, ATP luminescence, 48 h; Potency, µM (top dose mostly 46.1 µM), inactives show top-dose activity, negative = toxicity, most hits filed as cytotoxic; actives 2% (n = 360,000); AID 686971, 2013;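 further: potency means the concentration at half of the fitted maximal effect; 0% = DMSO wells and -100% = cell-free medium wells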
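Knockdown cells (IDH1KD HT-1080) received compounds 2 h after plating at 750 cells/well and were kept 48 h at 37 °C in 5% FBS RPMI. A CellTiter-Glo luminescence read gave % activity for curve fitting.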
* hit, by the source's call. Sampled rows, rich in hits. Any-hit rate of the full collection: about 19%. Unless noted, the call rests on the fitted dose curve; in most records, active means well fitted curve in the direction sought with a large enough effect; inconclusive means small, poorly fitted or top-dose-only effect, or another doubt; inactive means no such curve, though single readings can be large; an effect the other way counts as inactive or inconclusive. Unless noted, on the % scale 0 is the no-effect control and ±100 the full control effect.

How did COc1nc(-c2ccncc2)nc2ccccc12 do in these assays?
TDP1 cell CPT: -5%; HT1080NT lethal: -21%; IL-1B inflam inh: -30; DT40 TDP1 no CPT: -19%; ELG1 repair inh: -5%; HT1080 IDH1KD tx: -23%

How did COc1ccc(OC)c2[nH]c(=O)c(CCNC(=O)c3cc4ccccc4o3)cc12 do in these assays?
TDP1 cell CPT: 15µM*; HT1080NT lethal: 0%; IL-1B inflam inh: -22; DT40 TDP1 no CPT: inconclusive; ELG1 repair inh: 18µM*; HT1080 IDH1KD tx: 3%

What do the screens show for `Cc1cc(S(=O)(=O)Nc2ccc(C(=O)NCCCN3CCOCC3)cc2)ccc1F`?
TDP1 cell CPT: -17%; HT1080NT lethal: 4%; IL-1B inflam inh: 5; DT40 TDP1 no CPT: -11%; ELG1 repair inh: 25%; HT1080 IDH1KD tx: 14%

How did CC[C@]1(C(=O)OC)[C@H]2C(=O)N(C)C(=O)[C@H]2[C@H]2CN=C(SCc3ccc(C#N)cc3)N21 do in these assays?
TDP1 cell CPT: -10%; HT1080NT lethal: 17%; IL-1B inflam inh: 1; DT40 TDP1 no CPT: -4%; ELG1 repair inh: 25%; HT1080 IDH1KD tx: 2%

How did CSc1ccc(C(=O)C2CCCN(S(=O)(=O)c3c(C)noc3C)C2)cc1 (centres undefined) do in these assays?
TDP1 cell CPT: inconclusive; HT1080NT lethal: -2%; IL-1B inflam inh: -52*; DT40 TDP1 no CPT: inconclusive; ELG1 repair inh: inconclusive; HT1080 IDH1KD tx: 7%

How did COCCCN1C(=O)N(c2ccccc2)C(=O)C1CC(=O)Nc1ccc(F)cc1 (centres undefined) do in these assays?
TDP1 cell CPT: inconclusive; HT1080NT lethal: 0%; IL-1B inflam inh: 0; DT40 TDP1 no CPT: -1%; ELG1 repair inh: 5%; HT1080 IDH1KD tx: 0%

What do the screens show for `COc1ccc(C2Nc3ccccc3-n3c(-c4ccccc4)c4c(=O)n(C)c(=O)n(C)c4c32)cc1` (centres undefined)?
TDP1 cell CPT: 16µM*; DT40 TDP1 no CPT: inconclusive

What do the screens show for `COc1ccc(NC(=O)Cn2c(=O)n(Cc3ccc4c(c3)OCO4)c(=O)c3ccc(C(=O)NC4CCCCC4)cc32)cc1`?
TDP1 cell CPT: 8.2µM*; DT40 TDP1 no CPT: 7.3µM*

What do the screens show for `COc1ccccc1-n1cnnc1SCc1csc(-c2ccccc2)n1`?
TDP1 cell CPT: inconclusive; HT1080NT lethal: -8%; IL-1B inflam inh: -18; DT40 TDP1 no CPT: inconclusive; ELG1 repair inh: inconclusive; HT1080 IDH1KD tx: -2%

What do the screens show for `COc1ccccc1NC(=O)C1=C(C)Nc2nnnn2C1c1cc(Br)c(O)c(OC)c1` (centres undefined)?
TDP1 cell CPT: 5%; DT40 TDP1 no CPT: 1%

What do the screens show for `Cc1onc(-c2ccccc2)c1C(=O)NCCCc1ccccc1`?
TDP1 cell CPT: -19%; HT1080NT lethal: -7%; IL-1B inflam inh: 7; DT40 TDP1 no CPT: inconclusive; ELG1 repair inh: 0%; HT1080 IDH1KD tx: 7%

How did Cc1cccc(-c2nnc3sc(-c4ccccc4)nn23)c1 do in these assays?
TDP1 cell CPT: 20µM*; HT1080NT lethal: 25%; IL-1B inflam inh: -6; DT40 TDP1 no CPT: 13µM*; ELG1 repair inh: inconclusive; HT1080 IDH1KD tx: 29%

What do the screens show for `CC1(C(=O)NCc2ccccc2)Cc2c(-c3cccc(C(N)=O)c3)ccnc2O1` (centres undefined)?
TDP1 cell CPT: 3.3µM*; HT1080NT lethal: inconclusive; IL-1B inflam inh: 38; DT40 TDP1 no CPT: 2.3µM*; HT1080 IDH1KD tx: inconclusive

Results for N#C/C(=C\c1ccc(OCc2ccc(Cl)cc2Cl)cc1)c1nc2ccccc2[nH]1 ?
TDP1 cell CPT: 16µM*; DT40 TDP1 no CPT: 21µM*
